According to PubChem BioAssay AID485281 (National Center for Advancing Translational Sciences (NCATS), 2010):
Hit rate of the full screen: of about 350,000 compounds, about 260 (0.074%) were called active. Inconclusive results (about 8%) are left out. The list comes from a sample in which actives are over-represented; it also holds similar structures and randomly drawn compounds. Values without a mark were called inactive. The call rests on the fitted dose curve; in most records, active means well fitted inhibition curve with a large enough effect; inconclusive means small, poorly fitted or top-dose-only effect; inactive means no such curve, though single readings can be large or run the other way.

These compounds were tested against Ferritin light chain (Equus caballus) (UniProt P02791) (assay: qHTS Assay for Identification of Novel General Anesthetics). Conditions: apoferritin/1-aminoanthracene competitive binding, fluorescence; series mostly up to 77.5 µM; activity change, negative = displacement: at the top concentration.
Chain of Ferritin light chain (Equus caballus) (P02791 2-175 limits assumed): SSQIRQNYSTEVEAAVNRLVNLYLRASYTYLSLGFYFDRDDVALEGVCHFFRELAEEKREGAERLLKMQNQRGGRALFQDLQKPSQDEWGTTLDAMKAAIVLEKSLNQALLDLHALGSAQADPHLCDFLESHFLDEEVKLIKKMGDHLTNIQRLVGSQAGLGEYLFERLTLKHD
Method in brief: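 Apoferritin-based anesthetic binding model; compound displacement of fluorescent 1-AMA measured as endpoint fluorescence after 10 minutes at room temperature, scaled to free-ligand and complex controls.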
Further: nearly all actives have a fitted effect of over 20% in size.
On the % scale 0 is the no-effect control and ±100 the full control effect; potency means the concentration at half of the fitted maximal effect.

Compound	activity change, negative = displacement [%]	Potency
CNC(=O)c1ccc(-c2nc(CN3CCc4ccccc43)c(C)o2)cc1	-15.1	–
Cc1c(Cl)cccc1NC(=O)Cn1cc(C(=O)c2cccs2)c2ccccc21	-3.85	–
CC1Cc2ccccc2N1C(=O)CSc1nc2ccccc2o1 (stereo unspecified)	-12.6	–
COc1ccc2ncc3c(-c4ccc(C)c(C)c4)nn(CC(=O)NC4CCCC4)c3c2c1	-5.23	–
COc1cc(C(=O)Nc2ccc(-n3c(C)nc4ccccc4c3=O)cc2)cc(OC)c1OC	5.65	–
O=C(c1ccc(Br)cc1)N(Cc1cccs1)c1ccc(F)cc1	8.94	–
CC(C)c1ccc(OCC(=O)N(Cc2ccc(N(C)C)cc2)C2CCS(=O)(=O)C2)cc1 (stereo unspecified)	0.697	–
Cn1c(C(=O)N2CCC(C(=O)N3CCN(c4ccccc4)CC3)CC2)cc2sccc21	1.34	–
Cc1ccc(NC(=O)CSc2nc3c([nH]c4ccccc43)c(=O)n2-c2ccccc2)c(C)c1	-3.33	–
Cc1ccc2nc(-c3ccc(C)c(NC(=O)Cc4ccccc4)c3)oc2c1	-0.615	–
Cc1ccc(-c2cc(N)n(Cc3cccc(Cl)c3)n2)cc1	-0.129	–
Cc1c(Cl)cccc1-c1ccc(CNCCCSc2nnnn2C)o1	-11.2	–
COc1ccc(-c2onc(C)c2C)cc1S(=O)(=O)NCCc1ccccc1	-9.42	–
COc1cccc(C(c2c(O)cc(C)n(Cc3ccco3)c2=O)N2CCN(c3ccccc3)CC2)c1 (stereo unspecified)	55.7	–
COc1cc(NC(=O)c2cc3ccc4cccnc4c3[nH]2)cc(OC)c1OC	-13.1	–
O=S(=O)(NCC(c1ccccc1)N1CCc2ccccc21)c1ccccc1 (stereo unspecified)	51.7	–
COc1ccc(NC(=O)CCN2CCN(CCO)CC2)cc1	-5.78	–
CCCn1c2ccccc2c2cnn(CC(=O)N(C)c3ccccc3CC)c(=O)c21	90.4	–
COc1ccc(-n2ccnc(NCCc3ccc(Cl)cc3)c2=O)cc1OC	-7.82	–
COc1ccc(OC)c(CCNC(=O)CCCn2c(=O)c3cccn3c3cccnc32)c1	10.6	–
CCC(=O)N1c2ccccc2CC1C(=O)N1CCN(c2ccccc2F)CC1 (stereo unspecified)	-12.2	–
COc1ccc(CNC(=O)CSCc2nc(-c3ccccc3F)oc2C)cc1	-12.4	–
CSc1ccc(C2c3c(oc4ccccc4c3=O)C(=O)N2CCCN2CCOCC2)cc1 (stereo unspecified)	-3.91	–
CC(=O)c1ccc(NC(=O)CSc2c(C(C)C)cnc3c2c(=O)n(C)c(=O)n3C)cc1	-11.9	–
COc1ccc(OC)c(NC(=O)/C=C/c2ccc(C)o2)c1	-9.12	–
c1cnc(NC2C3CC4CC(C3)CC2C4)nc1 (stereo unspecified)	–	5.62 µM (active)

Compound	activity change, negative = displacement [%]	Potency
CSc1ccc(CCNC(=O)c2ccc3c(c2)nc2n3CCOC2)cc1	2.01	–
COc1ccc(CCn2cc3c(c2-c2ccc(Br)cc2)c(=O)n(C)c(=O)n3C)cc1OC	0.216	–
Cc1ccccc1C(=O)N(Cc1ccc(N(C)C)cc1)CC1CCCO1 (stereo unspecified)	-3.91	–
CCN(CC)c1ccc(NS(=O)(=O)c2cc(-c3cc(C)no3)ccc2C)c(C)c1	-16.1	–
COc1cc(OC)c(OC)cc1/C=C/c1nc2ccccc2c(=O)n1-c1ccc(Br)c(C)c1	7.26	–
CCOc1cccc2c1N[C@@H](c1ccc(C(=O)O)cc1)[C@H]1CC=C[C@@H]21	-3.52	–
COc1ccc(-c2cn3c(C)c(C(=O)Nc4cc(C)cc(C)c4)sc3n2)cc1	1.93	–
CCOc1cc(-c2nnc(SCC(=O)NC3CCCCC3)nc2-c2ccc(OC)c(OCC)c2)ccc1OC	3.53	–
COc1ccc(CC(=O)NCCc2sc3nc(-c4ccc(OC)cc4)nn3c2C)cc1	4.35	–
COc1ccc(NC(=O)c2ccco2)cc1NC(=O)COc1ccc(C)c(C)c1	-12.7	–
Nc1nonc1C(=O)NCCc1ccccc1	–	17.8 µM (active)
O=C(Nc1ccccc1N1CCCC1)c1ccc2ccccc2c1	-13.8	–
COc1ccc(C(=O)Nc2ccc(-n3nncc3-c3ccccc3)cc2)cc1OC	-2.67	–
O=C(CSc1nccn1C1CCCC1)Nc1cc(C(F)(F)F)ccc1Cl	-7.55	–
Cc1cc(O)c(C(c2ccccc2)N2CCN(c3ccccc3F)CC2)c(=O)n1Cc1ccco1 (stereo unspecified)	-12.2	–
Cc1ccc(F)c(NC(=O)CCOc2ccccc2C)c1	-17.2	–
CCOc1ccc(C(=O)Nc2ccc3nc4c(c(Nc5ccccc5OC)c3c2)CCCC4)cc1	-7.47	–
CC(=O)N1CCc2cc(S(=O)(=O)NC(Cc3ccccc3)C(=O)NCc3ccc(C)cc3)ccc21 (stereo unspecified)	-6.46	–
COc1ccc(Cl)cc1NC(=O)CCn1c(=O)c2cccn2c2ccccc21	1.18	–
COc1ccc(CCNC(=O)c2ccc3c(c2)nc(C)n3-c2ccc(Br)cc2)cc1OC	-10.5	–
CCCNC(=O)c1ccc2c(c1)ncn2-c1ccc(C)cc1C	-7.08	–
O=C(Nc1ccc(NC(=O)c2cccs2)cc1)c1ccc2ccccc2c1	8.46	–
CC(C)c1ccc(NC(=O)C2CCN(c3nc(-c4ccc(C(C)C)cc4)no3)CC2)cc1	40.1	–
Cc1ccc2occ(/C=N/NC(=O)c3ccccc3C)c(=O)c2c1	–	25.1 µM (active)
O=[N+]([O-])c1ccccc1NCc1ccc(Cl)cc1	–	8.91 µM (active)
